# According to the supplement of paper PMC4466140:
# B1: unnamed (peptide)
# chain: AERNYAPRLPRRETS
# Target: AgAbp1
# Assay: SPOT peptide array binding signal intensity (averaged, normalized) (arbitrary units (background-subtracted, floor 0; scale differs between SH3 domains)); higher = stronger binding of the SH3 domain to the peptide
# Description: (§1)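 GST-tagged SH3 domains from S. cerevisiae (Sc), A. gossypii (Ag), C. albicans (Ca) and S. pombe (Sp) were incubated at 10 ug/ml overnight at 4 C on cellulose SPOT membranes carrying 292 synthetic 15-mer peptides mined from the S. cerevisiae proteome (cysteines replaced by serines). Binding was detected with anti-GST antibody, HRP secondary and chemiluminescence, quantified with Genespotter, and reported as normalized spot intensities averaged over biological replicates.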
row,Binder,SPOT peptide array binding signal intensity
1,B1,20

# Target: AgBbc1
# Assay: as above
# Description: as §1
row,Binder,SPOT peptide array binding signal intensity
1,B1,69.8

# Target: AgBem1-D1
# Assay: as above
# Description: as §1
row,Binder,SPOT peptide array binding signal intensity
1,B1,44.8

# Target: AgBzz1-D1
# Assay: as above
# Description: as §1
row,Binder,SPOT peptide array binding signal intensity
1,B1,77

# Target: AgBzz1-D2
# Assay: as above
# Description: as §1
row,Binder,SPOT peptide array binding signal intensity
1,B1,128

# Target: AgCyk3
# Assay: as above
# Description: as §1
row,Binder,SPOT peptide array binding signal intensity
1,B1,1

# Target: AgFus1
# Assay: as above
# Description: as §1
row,Binder,SPOT peptide array binding signal intensity
1,B1,3.25

# Target: AgHof1
# Assay: as above
# Description: as §1
row,Binder,SPOT peptide array binding signal intensity
1,B1,124

# Target: AgHse1
# Assay: as above
# Description: as §1
row,Binder,SPOT peptide array binding signal intensity
1,B1,87.5

# Target: AgLsb1
# Assay: as above
# Description: as §1
row,Binder,SPOT peptide array binding signal intensity
1,B1,289

# Target: AgLsb4
# Assay: as above
# Description: as §1
row,Binder,SPOT peptide array binding signal intensity
1,B1,3440

# Target: AgMyo5
# Assay: as above
# Description: as §1
row,Binder,SPOT peptide array binding signal intensity
1,B1,≤ 0

# Target: AgNbp2
# Assay: as above
# Description: as §1
row,Binder,SPOT peptide array binding signal intensity
1,B1,128

# Target: AgRvs167
# Assay: as above
# Description: as §1
row,Binder,SPOT peptide array binding signal intensity
1,B1,340

# Target: AgSho1
# Assay: as above
# Description: as §1
row,Binder,SPOT peptide array binding signal intensity
1,B1,≤ 0

# Target: AgSla1-D1-D2
# Assay: as above
# Description: as §1
row,Binder,SPOT peptide array binding signal intensity
1,B1,1.5

# Target: AgSla1-D3
# Assay: as above
# Description: as §1
row,Binder,SPOT peptide array binding signal intensity
1,B1,≤ 0

# Target: CaAbp1-D1
# Assay: as above
# Description: as §1
row,Binder,SPOT peptide array binding signal intensity
1,B1,84

# Target: CaAbp1-D2
# Assay: as above
# Description: as §1
row,Binder,SPOT peptide array binding signal intensity
1,B1,61

# Target: CaBbc1
# Assay: as above
# Description: as §1
row,Binder,SPOT peptide array binding signal intensity
1,B1,454

# Target: CaBem1-D1
# Assay: as above
# Description: as §1
row,Binder,SPOT peptide array binding signal intensity
1,B1,25.5

# Target: CaBzz1-D1
# Assay: as above
# Description: as §1
row,Binder,SPOT peptide array binding signal intensity
1,B1,171

# Target: CaBzz1-D2
# Assay: as above
# Description: as §1
row,Binder,SPOT peptide array binding signal intensity
1,B1,62.6

# Target: CaCyk3
# Assay: as above
# Description: as §1
row,Binder,SPOT peptide array binding signal intensity
1,B1,9

# Target: CaFus1
# Assay: as above
# Description: as §1
row,Binder,SPOT peptide array binding signal intensity
1,B1,23.8

# Target: CaHof1
# Assay: as above
# Description: as §1
row,Binder,SPOT peptide array binding signal intensity
1,B1,7.5

# Target: CaHse1
# Assay: as above
# Description: as §1
row,Binder,SPOT peptide array binding signal intensity
1,B1,222

# Target: CaLsb1
# Assay: as above
# Description: as §1
row,Binder,SPOT peptide array binding signal intensity
1,B1,4.75

# Target: CaLsb4
# Assay: as above
# Description: as §1
row,Binder,SPOT peptide array binding signal intensity
1,B1,4670

# Target: CaMyo5
# Assay: as above
# Description: as §1
row,Binder,SPOT peptide array binding signal intensity
1,B1,5.5

# Target: CaNbp2
# Assay: as above
# Description: as §1
row,Binder,SPOT peptide array binding signal intensity
1,B1,52.5

# Target: CaRvs167
# Assay: as above
# Description: as §1
row,Binder,SPOT peptide array binding signal intensity
1,B1,1200

# Target: CaRvs167-3
# Assay: as above
# Description: as §1
row,Binder,SPOT peptide array binding signal intensity
1,B1,≤ 0

# Target: CaSho1
# Assay: as above
# Description: as §1
row,Binder,SPOT peptide array binding signal intensity
1,B1,22.5

# Target: CaSla1-D1-D2
# Assay: as above
# Description: as §1
row,Binder,SPOT peptide array binding signal intensity
1,B1,19

# Target: CaSla1-D3
# Assay: as above
# Description: as §1
row,Binder,SPOT peptide array binding signal intensity
1,B1,0.75

# Target: ScAbp1
# Assay: as above
# Description: as §1
row,Binder,SPOT peptide array binding signal intensity
1,B1,27.8

# Target: ScBbc1
# Assay: as above
# Description: as §1
row,Binder,SPOT peptide array binding signal intensity
1,B1,22.4

# Target: ScBem1-D1
# Assay: as above
# Description: as §1
row,Binder,SPOT peptide array binding signal intensity
1,B1,6

# Target: ScBzz1-D1
# Assay: as above
# Description: as §1
row,Binder,SPOT peptide array binding signal intensity
1,B1,56.8

# Target: ScBzz1-D2
# Assay: as above
# Description: as §1
row,Binder,SPOT peptide array binding signal intensity
1,B1,73.8

# Target: ScCyk3
# Assay: as above
# Description: as §1
row,Binder,SPOT peptide array binding signal intensity
1,B1,2.25

# Target: ScFus1
# Assay: as above
# Description: as §1
row,Binder,SPOT peptide array binding signal intensity
1,B1,≤ 0

# Target: ScHof1
# Assay: as above
# Description: as §1
row,Binder,SPOT peptide array binding signal intensity
1,B1,17.1

# Target: ScHse1
# Assay: as above
# Description: as §1
row,Binder,SPOT peptide array binding signal intensity
1,B1,42

# Target: ScLsb1
# Assay: as above
# Description: as §1
row,Binder,SPOT peptide array binding signal intensity
1,B1,184

# Target: ScLsb2
# Assay: as above
# Description: as §1
row,Binder,SPOT peptide array binding signal intensity
1,B1,158

# Target: ScLsb3
# Assay: as above
# Description: as §1
row,Binder,SPOT peptide array binding signal intensity
1,B1,6160

# Target: ScLsb4
# Assay: as above
# Description: as §1
row,Binder,SPOT peptide array binding signal intensity
1,B1,3130

# Target: ScMyo3
# Assay: as above
# Description: as §1
row,Binder,SPOT peptide array binding signal intensity
1,B1,0.75

# Target: ScMyo5
# Assay: as above
# Description: as §1
row,Binder,SPOT peptide array binding signal intensity
1,B1,≤ 0

# Target: ScNbp2
# Assay: as above
# Description: as §1
row,Binder,SPOT peptide array binding signal intensity
1,B1,283

# Target: ScPex13
# Assay: as above
# Description: as §1
row,Binder,SPOT peptide array binding signal intensity
1,B1,252

# Target: ScRvs167
# Assay: as above
# Description: as §1
row,Binder,SPOT peptide array binding signal intensity
1,B1,2200

# Target: ScSho1
# Assay: as above
# Description: as §1
row,Binder,SPOT peptide array binding signal intensity
1,B1,268

# Target: ScSla1-D1-D2
# Assay: as above
# Description: as §1
row,Binder,SPOT peptide array binding signal intensity
1,B1,206

# Target: ScSla1-D3
# Assay: as above
# Description: as §1
row,Binder,SPOT peptide array binding signal intensity
1,B1,13

# Target: SpAbp1-D1
# Assay: as above
# Description: as §1
row,Binder,SPOT peptide array binding signal intensity
1,B1,50.5

# Target: SpBbc1
# Assay: as above
# Description: as §1
row,Binder,SPOT peptide array binding signal intensity
1,B1,7.25

# Target: SpBzz1-D1
# Assay: as above
# Description: as §1
row,Binder,SPOT peptide array binding signal intensity
1,B1,332
